Screening results from PubChem.
RORg inh: blocks mouse ROR gamma transcriptional activity. AID 2551. Potency, µM (doses to about 53.6 µM), inactives show top-dose activity change, negative = inhibition, actives largely listed as inhibitors. actives 5.4% (n = 310,000). Drosophila S2 Gal4-RORgamma UAS-luciferase reporter, 20 h; also: % is scaled to controls: 0 for no effect and ±100 for the full control effect; nearly all actives have a fitted effect of over 60% in size
Target sequence (P51450 whole entry, looked up, the tested form may be a part): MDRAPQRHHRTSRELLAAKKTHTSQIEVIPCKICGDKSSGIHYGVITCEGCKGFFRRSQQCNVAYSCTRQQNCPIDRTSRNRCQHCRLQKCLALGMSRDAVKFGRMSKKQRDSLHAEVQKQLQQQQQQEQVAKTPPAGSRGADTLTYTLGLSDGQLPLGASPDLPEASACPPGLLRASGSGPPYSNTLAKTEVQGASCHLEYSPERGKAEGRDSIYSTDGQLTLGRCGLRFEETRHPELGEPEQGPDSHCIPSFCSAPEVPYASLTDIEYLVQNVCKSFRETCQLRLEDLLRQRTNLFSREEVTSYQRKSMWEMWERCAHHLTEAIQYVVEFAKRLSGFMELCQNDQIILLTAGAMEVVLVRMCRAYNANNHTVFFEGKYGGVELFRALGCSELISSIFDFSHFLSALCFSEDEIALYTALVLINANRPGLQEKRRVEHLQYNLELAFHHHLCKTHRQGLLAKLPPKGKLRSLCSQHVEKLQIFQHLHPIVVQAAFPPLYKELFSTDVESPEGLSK
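Using a luciferase readout, inhibitors were identified by reduced reporter activity in Drosophila cells coexpressing a copper-inducible Gal4–ROR gamma fusion and UAS-driven Photinus luciferase, incubated 20 hr after 700 uM copper sulfate.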
PINK1 modulator: PINK1 expression modulation; PINK1 immunofluorescence, high-content cytometry, 24 h; Potency, µM (top dose mostly 76.6 µM), for the others: top-dose activation (PINK1 increase), usual class: activators; actives 0.2% (n = 410,000); AID 624263; active = well fitted activation curve with a large enough effect; inconclusive = small, poorly fitted or top-dose-only effect; cell line not stated here; also: % of control where 0% means no effect; nearly all actives have a fitted effect of over 65% in size
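Measures PINK1 amount and localization on or inside mitochondria by immunofluorescence. Stable cells get compounds at 5 concentrations for 24 hours before fixation and staining; CCCP controls included.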
ClpP mod: qHTS Assay for Activators of ClpP | ATP-dependent Clp protease proteolytic subunit (Bacillus subtilis (strain 168)), P80244 | purified B. subtilis ClpP, FRET peptide cleavage, 20 min | Potency, µM (highest dose often 57.5 µM), without a hit: at the top dose activity change, negative = active | actives 1.9% (n = 340,000) | AID 651965, 2013; active = well fitted falling curve with a large enough effect; inconclusive = small, poorly fitted or top-dose-only effect; inactive = no such curve, though single readings can be large or run the other way; also: the source files actives as falling curves though it sought activators and does not explain the sign; nearly all actives have a fitted effect of over 65% in size
Target sequence (P80244 whole entry, looked up): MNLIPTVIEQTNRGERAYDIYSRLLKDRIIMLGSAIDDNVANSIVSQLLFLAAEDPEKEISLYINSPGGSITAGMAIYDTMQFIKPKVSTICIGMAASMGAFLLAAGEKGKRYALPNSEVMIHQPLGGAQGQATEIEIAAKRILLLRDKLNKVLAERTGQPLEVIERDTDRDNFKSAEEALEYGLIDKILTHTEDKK
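Buffer: 100 mM Tris/HCl pH8, 100 mM KCl, 0.05% low protease BSA, 2.5% glycerol, 0.01% Tween-20. ClpP 10 microg/mL final; 20 min RT; delta FRET normalized to ADEP and DMSO controls.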
Epigenetic derep: epigenetic control regulation, reporter derepression. murine LDR cells, GFP reporter derepression, 30 h. Potency, µM (highest dose often 53.9 µM), for the others: top-dose GFP activation, usual class: activators. actives 0.2% (n = 280,000); also: % of control where 0% means no effect; nearly all actives have a fitted effect of over 60% in size
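In this reporter-derepression format, murine cells bearing a silenced integrated CMV-GFP locus incubate with test compound (30 h, 37 C), then are washed and imaged; fluorescent objects of 20–120 um count as induced cells.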
Gal4-VP16 FLuc: Gal4-VP16 reporter inhibition counter-screen | Drosophila S2 Gal4-VP16 UAS-luciferase, luminescence, 20 h | Potency, µM (highest dose often 53.6 µM), for the others: top-dose activity, negative = inhibition, hits mostly inhibitors | actives 3.5% (n = 310,000);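 also: Gal4-VP16 expression switched on by copper sulfate through the metallothionein promoter; % is scaled to controls: 0 for no effect and ±100 for the full control effect; nearly all actives have a fitted effect of over 50% in size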
Sfp inh: Sfp phosphopantetheinyl transferase inhibition. Q9F4F7. Biochemical Sfp PPTase activity, qHTS. Potency, µM, for the others: largest response in the series, negative = inhibition, actives largely listed as inhibitors. actives 3.5% (n = 310,000);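 also: the enzyme is Sfp with the accession as filed and its product quenches rhodamine fluorescence; 0% = enzyme reaction without inhibitor and -100% = no enzyme wells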
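Step 1, compound plus 15 nM Sfp-PPTase, 15 min, room temperature. Step 2, add rhodamine-CoA (5 uM) and BHQ-2-YbbR (12.5 uM). Step 3, read 525/598 nm fluorescence at 0 and 30 min.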
* = called active by the depositor; u = inconclusive; x = no result shown; [ ] = dose if it differs, or a comment. The list is not random: actives were taken first. Their share in the collection is about 8.1%. Unless noted, calls follow the shape of the dose curve; as a rule, active = well fitted curve in the direction sought with a large enough effect; inconclusive = small, poorly fitted or top-dose-only effect, or another doubt; inactive = no such curve, though single readings can be large; an effect the other way counts as inactive or inconclusive. Potency is read from the fitted curve at half-maximal effect.

SMILES	RORg inh	PINK1 modulator	ClpP mod	Epigenetic derep	Gal4-VP16 FLuc	Sfp inh
Cc1nc(SCC(=O)NCc2ccco2)c2c(C)c(C)sc2n1	-25%	0%	-1%	-1%	22%	2%
Cc1nn(C)cc1/C=C(/C#N)C(N)=O	-11%	-4%	16µM*	-1%	7%	31%
Cc1ccc(SCC(=O)NC(=O)NCc2ccccc2)c(C)c1	25%	0%	35µM*	-3%	-5%	4%
CCc1ccc2[nH]c(=O)c(CN(Cc3ccco3)Cc3nnnn3Cc3ccco3)cc2c1	x	0%	-24%	x	x	x
COc1ccc(-c2onc3ccc(Cl)cc23)cc1	7%	2%	3%	-1%	2%	50µM*
O=C(Nc1ccc(Oc2ccccc2)cc1)C1CCN(S(=O)(=O)c2ccccc2)CC1	x	0%	-3%	-1%	x	x
O=C(Nc1ccc2ccccc2c1)c1cn(-c2ccccc2)nc1-c1cccs1	4%	5%[38.3 µM]	32µM*	0%	-6%	-5%
CNC(=O)C(=O)Nc1nc(C23CC4CC(CC(C4)C2)C3)cs1	-42%	0%	x	1%	12%	10%
Cc1cc2c(cc1S(=O)(=O)Nc1cccc(C#N)c1)OCC(=O)N2	x	0%	1%	2%	x	x
COc1ccc(NS(=O)(=O)c2ccc(S(=O)(=O)N3CCCC3)cc2)cc1	32%	-1%	-5%	-1%	-26%	20%
COc1ccc(N/C=C\C(=O)c2ccc(Br)cc2)cc1OC	-32%	40µM*	1%	u	-11%	-1%
COc1cccc(/C=C2/SC(=S)N(CC(=O)NNC(=O)c3ccccc3OC)C2=O)c1	10µM*	0%	x	x	u	-19%
Cc1ccc(C)c(S(=O)(=O)c2c(N)n(/N=C/c3ccco3)c3nc4ccccc4nc23)c1	u	3%[38.3 µM]	7.9µM*	-1%	u	50µM*
O=C(c1cccnc1)C1CCCN(Cc2ccc3c(c2)CN(C(=O)c2cccs2)CCO3)C1 (stereo not drawn)	x	0%	x	x	x	x
O=C(CN1C(=O)/C(=C/c2ccco2)SC1=S)NC1CCS(=O)(=O)C1 (stereo not drawn)	3%	1%	0%	x	0%	25µM*
CC(C)c1nc(NCc2ccccc2)c(C#N)c2c1CCCC2	15%	10%	8.9µM*	-1%	-8%	9%
CCN(CC)c1ccc(N=Cc2ccc([N+](=O)[O-])o2)cc1	u	10%	-1%	7%	22µM*	28µM*
FC(F)c1nc2ccccc2[nH]1	21%	0%	x	0%	9%	u
Cc1ccc(/C=N\NC(=O)c2cc([N+](=O)[O-])cc([N+](=O)[O-])c2)o1	2.5µM*	1%	1%	-2%	u	-6%
C=CCNC(=S)Nc1nc2c(cc1C(=O)OCC)CCCC2	4µM*	-2%	x	-1%	8.9µM*	5%
S=C(NCCc1c[nH]c2ccccc12)NC1CCCCC1	14µM*	0%	x	0%	-26%	17%
CSc1nc(NCCN(C)C)c2sc3nc(-c4ccco4)c4c(c3c2n1)CCC4	x	-3%	x	x	x	x
O=C(NCCO)c1ccccc1O	-38%	0%	32µM*	5%	4%	5%
CCOC(=O)c1nn(-c2ccc(C)c(C)c2)cc1O	10%	6%	-6%	2%	-2%	4%
CCN(CC)c1ccc(NC(=S)NC(=O)c2cccs2)cc1	3.2µM*	1%	1%	-4%	5µM*	u
SMILES	RORg inh	PINK1 modulator	ClpP mod	Epigenetic derep	Gal4-VP16 FLuc	Sfp inh
COCCNC(=S)N/N=C(\C)CCc1ccc2c(c1)OCO2	4.5µM*	-1%	x	0%	10µM*	40µM*
CN(C)c1ncc2nc(-c3cccs3)c(=O)n(-c3ccccc3)c2n1	2%	40µM*	x	x	2%	9%
CC(=O)Nc1ccc(N2CCCC2)cc1	19%	-1%	-4%	4%	4%	40µM*
Cc1ccc(NCc2n[nH]c(=S)n2-c2ccccc2)c(C)c1	1.8µM*	2%	0%	-1%	u	11%
O=C(c1ccco1)N1N=C(c2ccc(Cl)cc2)CC1(O)C(F)(F)F (stereo not drawn)	u	6%	x	-1%	5.6µM*	13%
COCCCNC(=S)NC(=O)c1ccc(C)cc1	13µM*	1%	-4%	-2%	u	-14%
COCCn1c(=O)c(-c2ccc(Cl)cc2)nc2cncnc21	-1%	0%	x	x	11%	3%
O=C(N/N=C/c1ccccn1)c1ccc([N+](=O)[O-])cc1Cl	11µM*	5%	0%	x	u	50µM*
CCCCCCSc1cccc(-c2nc3cc(C)ccn3c2NC2CCCCC2)c1	x	u	-9%	x	x	x
C/C(=N\Nc1nccnc1Cl)c1ccc([N+](=O)[O-])cc1	-18%	3%	-1%	0%	13%	79µM*
CC(=O)NC(Cc1ccc([N+](=O)[O-])cc1)C(=O)NCC(N)C(=O)c1ccccc1 (stereo not drawn)	x	1%	-1%	x	x	x
O=C(Nc1ccc(O)c(-c2nc3ccccc3s2)c1)c1cccs1	43%	16%	28µM*	0%	2%	u
CCOc1ccc(OCC)c(NC(=O)CSc2nc3ccccc3c(=O)n2C)c1	-15%	4%	3%	0%	20µM*	-4%
CCCCN(CCCNC(=O)c1c(C)oc2nc[nH]c(=O)c12)Cc1ccccc1	x	1%	4%	-2%	x	x
Cc1ccc(-c2[nH]c3ccccc3c2C(C[N+](=O)[O-])c2ccco2)cc1 (stereo not drawn)	3%	u	1%	9%	22µM*	20%
Cc1ccsc1/C=N/n1c(-c2cccnc2)n[nH]c1=S	11µM*	12%[38.3 µM]	-1%	0%	-19%	-1%
Cc1ccc(S(=O)(=O)N2CCCCC2)cc1NC(=O)COC(=O)Cc1cccc2ccccc12	u	0%	0%	-1%	-13%	6%
c1ccc2cc(CSCc3nc4ccccc4[nH]3)ccc2c1	u	u	3%	-1%	11µM*	20%
Cc1nnc(-c2ccccc2)c(=O)n1/N=C/c1c(O)ccc2ccccc12	u	-1%	-8%	-1%	18µM*	13%
CN(C)c1ccc(/C=C/c2cc(/C=C/c3ccc(N(C)C)cc3)c3ccccc3n2)cc1	x	20%	2%	x	x	x
Cc1nn(-c2ccccc2)c(C)c1/C=N/NC(=O)c1ccccc1O	u	2%	-2%	x	u	3%
